According to the supplement of paper PMC4466140:

Each binder was assayed against AgAbp1 (assay: SPOT peptide array binding signal intensity (averaged, normalized) (arbitrary units (background-subtracted, floor 0; scale differs between SH3 domains)); higher = stronger binding of the SH3 domain to the peptide).
How it was run: (§1)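 The binding signal is the normalized, background-subtracted spot intensity averaged over replicates; its arbitrary units differ between domains. It was obtained by incubating 10 μg/ml GST-fused SH3 domains from four yeast species overnight at 4°C in TBS-based blocking buffer on cellulose membranes with synthetic 15-mer peptides, cysteines replaced by serines, then detecting with anti-GST antibody, HRP anti-mouse secondary and luminol.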

Binder | SPOT peptide array binding signal intensity
RRARRQMGIPTISQV | 125

What follows are binders tested against AgBbc1 in the same assay as above.
How it was run: as §1

Binder | SPOT peptide array binding signal intensity
RRARRQMGIPTISQV | 71.8

Each binder was assayed against AgBem1-D1 in the same assay as above.
How it was run: as §1

Binder | SPOT peptide array binding signal intensity
RRARRQMGIPTISQV | 252

The binders below were run against AgBzz1-D1 in the same assay as above.
How it was run: as §1

Binder | SPOT peptide array binding signal intensity
RRARRQMGIPTISQV | 41

What follows are binders tested against AgBzz1-D2 in the same assay as above.
How it was run: as §1

Binder | SPOT peptide array binding signal intensity
RRARRQMGIPTISQV | 35

The binders below were run against AgCyk3 in the same assay as above.
How it was run: as §1

Binder | SPOT peptide array binding signal intensity
RRARRQMGIPTISQV | 5

These binders were tested against AgFus1 in the same assay as above.
How it was run: as §1

Binder | SPOT peptide array binding signal intensity
RRARRQMGIPTISQV | 716

Each binder was assayed against AgHof1 in the same assay as above.
How it was run: as §1

Binder | SPOT peptide array binding signal intensity
RRARRQMGIPTISQV | 83.8

These binders were tested against AgHse1 in the same assay as above.
How it was run: as §1

Binder | SPOT peptide array binding signal intensity
RRARRQMGIPTISQV | 854

These binders were tested against AgLsb1 in the same assay as above.
How it was run: as §1

Binder | SPOT peptide array binding signal intensity
RRARRQMGIPTISQV | 9.75

These binders were tested against AgLsb4 in the same assay as above.
How it was run: as §1

Binder | SPOT peptide array binding signal intensity
RRARRQMGIPTISQV | 138

These binders were tested against AgMyo5 in the same assay as above.
How it was run: as §1

Binder | SPOT peptide array binding signal intensity
RRARRQMGIPTISQV | 5

The binders below were run against AgNbp2 in the same assay as above.
How it was run: as §1

Binder | SPOT peptide array binding signal intensity
RRARRQMGIPTISQV | 724

Each binder was assayed against AgRvs167 in the same assay as above.
How it was run: as §1

Binder | SPOT peptide array binding signal intensity
RRARRQMGIPTISQV | 10.7

These binders were tested against AgSho1 in the same assay as above.
How it was run: as §1

Binder | SPOT peptide array binding signal intensity
RRARRQMGIPTISQV | 287

Each binder was assayed against AgSla1-D1-D2 in the same assay as above.
How it was run: as §1

Binder | SPOT peptide array binding signal intensity
RRARRQMGIPTISQV | 99.5

Each binder was assayed against AgSla1-D3 in the same assay as above.
How it was run: as §1

Binder | SPOT peptide array binding signal intensity
RRARRQMGIPTISQV | 14.5

The binders below were run against CaAbp1-D1 in the same assay as above.
How it was run: as §1

Binder | SPOT peptide array binding signal intensity
RRARRQMGIPTISQV | 514

These binders were tested against CaAbp1-D2 in the same assay as above.
How it was run: as §1

Binder | SPOT peptide array binding signal intensity
RRARRQMGIPTISQV | 941

These binders were tested against CaBbc1 in the same assay as above.
How it was run: as §1

Binder | SPOT peptide array binding signal intensity
RRARRQMGIPTISQV | 197

Each binder was assayed against CaBem1-D1 in the same assay as above.
How it was run: as §1

Binder | SPOT peptide array binding signal intensity
RRARRQMGIPTISQV | 299

These binders were tested against CaBzz1-D1 in the same assay as above.
How it was run: as §1

Binder | SPOT peptide array binding signal intensity
RRARRQMGIPTISQV | 98.5

Each binder was assayed against CaBzz1-D2 in the same assay as above.
How it was run: as §1

Binder | SPOT peptide array binding signal intensity
RRARRQMGIPTISQV | 115

Each binder was assayed against CaCyk3 in the same assay as above.
How it was run: as §1

Binder | SPOT peptide array binding signal intensity
RRARRQMGIPTISQV | 25.5

The binders below were run against CaFus1 in the same assay as above.
How it was run: as §1

Binder | SPOT peptide array binding signal intensity
RRARRQMGIPTISQV | 657

These binders were tested against CaHof1 in the same assay as above.
How it was run: as §1

Binder | SPOT peptide array binding signal intensity
RRARRQMGIPTISQV | ≤ 0

These binders were tested against CaHse1 in the same assay as above.
How it was run: as §1

Binder | SPOT peptide array binding signal intensity
RRARRQMGIPTISQV | 278

These binders were tested against CaLsb1 in the same assay as above.
How it was run: as §1

Binder | SPOT peptide array binding signal intensity
RRARRQMGIPTISQV | 2.25

Each binder was assayed against CaLsb4 in the same assay as above.
How it was run: as §1

Binder | SPOT peptide array binding signal intensity
RRARRQMGIPTISQV | 806

These binders were tested against CaMyo5 in the same assay as above.
How it was run: as §1

Binder | SPOT peptide array binding signal intensity
RRARRQMGIPTISQV | 12.5

What follows are binders tested against CaNbp2 in the same assay as above.
How it was run: as §1

Binder | SPOT peptide array binding signal intensity
RRARRQMGIPTISQV | 1560

These binders were tested against CaRvs167 in the same assay as above.
How it was run: as §1

Binder | SPOT peptide array binding signal intensity
RRARRQMGIPTISQV | 58

The binders below were run against CaRvs167-3 in the same assay as above.
How it was run: as §1

Binder | SPOT peptide array binding signal intensity
RRARRQMGIPTISQV | 89.8

Each binder was assayed against CaSho1 in the same assay as above.
How it was run: as §1

Binder | SPOT peptide array binding signal intensity
RRARRQMGIPTISQV | 758

The binders below were run against CaSla1-D1-D2 in the same assay as above.
How it was run: as §1

Binder | SPOT peptide array binding signal intensity
RRARRQMGIPTISQV | 385

Each binder was assayed against CaSla1-D3 in the same assay as above.
How it was run: as §1

Binder | SPOT peptide array binding signal intensity
RRARRQMGIPTISQV | 104

Each binder was assayed against ScAbp1 in the same assay as above.
How it was run: as §1

Binder | SPOT peptide array binding signal intensity
RRARRQMGIPTISQV | 152

What follows are binders tested against ScBbc1 in the same assay as above.
How it was run: as §1

Binder | SPOT peptide array binding signal intensity
RRARRQMGIPTISQV | 35.5

What follows are binders tested against ScBem1-D1 in the same assay as above.
How it was run: as §1

Binder | SPOT peptide array binding signal intensity
RRARRQMGIPTISQV | 100

The binders below were run against ScBzz1-D1 in the same assay as above.
How it was run: as §1

Binder | SPOT peptide array binding signal intensity
RRARRQMGIPTISQV | 11.5

What follows are binders tested against ScBzz1-D2 in the same assay as above.
How it was run: as §1

Binder | SPOT peptide array binding signal intensity
RRARRQMGIPTISQV | 54.5

These binders were tested against ScCyk3 in the same assay as above.
How it was run: as §1

Binder | SPOT peptide array binding signal intensity
RRARRQMGIPTISQV | 53.5

Each binder was assayed against ScFus1 in the same assay as above.
How it was run: as §1

Binder | SPOT peptide array binding signal intensity
RRARRQMGIPTISQV | 671

These binders were tested against ScHof1 in the same assay as above.
How it was run: as §1

Binder | SPOT peptide array binding signal intensity
RRARRQMGIPTISQV | 0.5

The binders below were run against ScHse1 in the same assay as above.
How it was run: as §1

Binder | SPOT peptide array binding signal intensity
RRARRQMGIPTISQV | 2110

These binders were tested against ScLsb1 in the same assay as above.
How it was run: as §1

Binder | SPOT peptide array binding signal intensity
RRARRQMGIPTISQV | 72.5

Each binder was assayed against ScLsb2 in the same assay as above.
How it was run: as §1

Binder | SPOT peptide array binding signal intensity
RRARRQMGIPTISQV | 2

The binders below were run against ScLsb3 in the same assay as above.
How it was run: as §1

Binder | SPOT peptide array binding signal intensity
RRARRQMGIPTISQV | 639

Each binder was assayed against ScLsb4 in the same assay as above.
How it was run: as §1

Binder | SPOT peptide array binding signal intensity
RRARRQMGIPTISQV | 121

The binders below were run against ScMyo3 in the same assay as above.
How it was run: as §1

Binder | SPOT peptide array binding signal intensity
RRARRQMGIPTISQV | 2.25

What follows are binders tested against ScMyo5 in the same assay as above.
How it was run: as §1

Binder | SPOT peptide array binding signal intensity
RRARRQMGIPTISQV | 1.5

What follows are binders tested against ScNbp2 in the same assay as above.
How it was run: as §1

Binder | SPOT peptide array binding signal intensity
RRARRQMGIPTISQV | 1060

The binders below were run against ScPex13 in the same assay as above.
How it was run: as §1

Binder | SPOT peptide array binding signal intensity
RRARRQMGIPTISQV | 96.9

The binders below were run against ScRvs167 in the same assay as above.
How it was run: as §1

Binder | SPOT peptide array binding signal intensity
RRARRQMGIPTISQV | 95

The binders below were run against ScSho1 in the same assay as above.
How it was run: as §1

Binder | SPOT peptide array binding signal intensity
RRARRQMGIPTISQV | 978

The binders below were run against ScSla1-D1-D2 in the same assay as above.
How it was run: as §1

Binder | SPOT peptide array binding signal intensity
RRARRQMGIPTISQV | 484

The binders below were run against ScSla1-D3 in the same assay as above.
How it was run: as §1

Binder | SPOT peptide array binding signal intensity
RRARRQMGIPTISQV | 308

Each binder was assayed against SpAbp1-D1 in the same assay as above.
How it was run: as §1

Binder | SPOT peptide array binding signal intensity
RRARRQMGIPTISQV | 416

These binders were tested against SpBbc1 in the same assay as above.
How it was run: as §1

Binder | SPOT peptide array binding signal intensity
RRARRQMGIPTISQV | 12.2

These binders were tested against SpBzz1-D1 in the same assay as above.
How it was run: as §1

Binder | SPOT peptide array binding signal intensity
RRARRQMGIPTISQV | 143

The binders below were run against SpBzz1-D2 in the same assay as above.
How it was run: as §1

Binder | SPOT peptide array binding signal intensity
RRARRQMGIPTISQV | 4.25

The binders below were run against SpCyk3 in the same assay as above.
How it was run: as §1

Binder | SPOT peptide array binding signal intensity
RRARRQMGIPTISQV | 3.5

The binders below were run against SpHof1 in the same assay as above.
How it was run: as §1

Binder | SPOT peptide array binding signal intensity
RRARRQMGIPTISQV | 188

Each binder was assayed against SpHof1-2 in the same assay as above.
How it was run: as §1

Binder | SPOT peptide array binding signal intensity
RRARRQMGIPTISQV | 71

Each binder was assayed against SpHof1-3 in the same assay as above.
How it was run: as §1

Binder | SPOT peptide array binding signal intensity
RRARRQMGIPTISQV | 435

These binders were tested against SpHse1 in the same assay as above.
How it was run: as §1

Binder | SPOT peptide array binding signal intensity
RRARRQMGIPTISQV | 1100

Each binder was assayed against SpLsb1 in the same assay as above.
How it was run: as §1

Binder | SPOT peptide array binding signal intensity
RRARRQMGIPTISQV | 7.5

Each binder was assayed against SpLsb4 in the same assay as above.
How it was run: as §1

Binder | SPOT peptide array binding signal intensity
RRARRQMGIPTISQV | 642

What follows are binders tested against SpMyo1 in the same assay as above.
How it was run: as §1

Binder | SPOT peptide array binding signal intensity
RRARRQMGIPTISQV | 13.5

What follows are binders tested against SpNbp2 in the same assay as above.
How it was run: as §1

Binder | SPOT peptide array binding signal intensity
RRARRQMGIPTISQV | 1480

Each binder was assayed against SpPex13 in the same assay as above.
How it was run: as §1

Binder | SPOT peptide array binding signal intensity
RRARRQMGIPTISQV | 86

The binders below were run against SpRvs167 in the same assay as above.
How it was run: as §1

Binder | SPOT peptide array binding signal intensity
RRARRQMGIPTISQV | 50.2

These binders were tested against SpSla1-D1-D2 in the same assay as above.
How it was run: as §1

Binder | SPOT peptide array binding signal intensity
RRARRQMGIPTISQV | 24.2

These binders were tested against SpSla1-D3 in the same assay as above.
How it was run: as §1

Binder | SPOT peptide array binding signal intensity
RRARRQMGIPTISQV | 131
